The results in this text go back to ChEMBL document CHEMBL3988442, “University of Dundee, Small-Polar-MMV Screening Library” (2021).

Parameters in all cases: scale not given: direction of the effect not stated beside the values
Assay [1] has as its target Protein translocase subunit SecA (Escherichia coli (strain K12)) (UniProt P10408). As to the kind of experiment: Assay to Identify E. coli SecA ATPase Inhibitors. The format is functional. Particulars: 30 µM.
The target of assay [2] is T1, Ubiquitin-activating enzyme e1, putative (Leishmania donovani (strain BPK282A1)) (UniProt E9BSI1).
T1 sequence (whole entry): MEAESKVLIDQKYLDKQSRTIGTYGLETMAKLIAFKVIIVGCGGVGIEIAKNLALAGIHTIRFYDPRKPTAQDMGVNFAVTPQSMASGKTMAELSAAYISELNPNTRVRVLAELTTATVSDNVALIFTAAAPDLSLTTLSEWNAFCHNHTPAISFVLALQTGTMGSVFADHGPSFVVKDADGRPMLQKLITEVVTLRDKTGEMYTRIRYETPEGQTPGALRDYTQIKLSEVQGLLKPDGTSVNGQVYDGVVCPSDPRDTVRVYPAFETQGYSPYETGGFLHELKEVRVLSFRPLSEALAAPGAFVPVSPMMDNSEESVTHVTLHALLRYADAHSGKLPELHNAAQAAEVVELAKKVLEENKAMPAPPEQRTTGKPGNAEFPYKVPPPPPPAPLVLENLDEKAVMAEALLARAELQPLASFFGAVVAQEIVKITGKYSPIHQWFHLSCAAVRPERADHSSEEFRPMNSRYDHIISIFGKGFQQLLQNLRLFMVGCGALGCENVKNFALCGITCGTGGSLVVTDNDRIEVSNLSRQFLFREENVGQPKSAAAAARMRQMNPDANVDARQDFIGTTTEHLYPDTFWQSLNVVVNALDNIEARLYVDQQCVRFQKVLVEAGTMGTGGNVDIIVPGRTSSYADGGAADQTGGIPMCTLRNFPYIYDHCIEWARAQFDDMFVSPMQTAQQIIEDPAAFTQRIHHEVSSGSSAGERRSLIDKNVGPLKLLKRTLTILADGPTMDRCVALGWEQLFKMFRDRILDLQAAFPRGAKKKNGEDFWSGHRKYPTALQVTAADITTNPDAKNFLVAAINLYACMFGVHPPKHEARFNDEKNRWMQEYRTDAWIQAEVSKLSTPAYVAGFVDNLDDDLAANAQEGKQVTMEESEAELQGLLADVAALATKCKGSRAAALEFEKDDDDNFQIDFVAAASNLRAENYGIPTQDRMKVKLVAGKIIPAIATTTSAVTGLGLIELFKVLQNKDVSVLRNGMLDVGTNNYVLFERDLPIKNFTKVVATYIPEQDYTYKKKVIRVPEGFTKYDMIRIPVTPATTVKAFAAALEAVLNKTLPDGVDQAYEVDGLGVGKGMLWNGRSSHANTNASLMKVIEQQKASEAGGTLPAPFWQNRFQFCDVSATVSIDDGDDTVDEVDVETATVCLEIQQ
As to the kind of experiment: Leishmania donovani Ubiquitin Activating Enzyme (LdE1). The format is functional. Particulars: 30 µM.

Assay [3] deals with Sialic acid-binding Ig-like lectin 9 (Homo sapiens) (UniProt Q9Y336). As to the kind of experiment: Hs-Siglec9 ALPHAscreen SOP 20170721. As to conditions: 10 µM. In general terms: In Alpha technology, singlet oxygen from a donor bead excites a nearby acceptor bead.
Sialic acid-binding Ig-like lectin 9 (Homo sapiens), sequence (Q9Y336 whole entry): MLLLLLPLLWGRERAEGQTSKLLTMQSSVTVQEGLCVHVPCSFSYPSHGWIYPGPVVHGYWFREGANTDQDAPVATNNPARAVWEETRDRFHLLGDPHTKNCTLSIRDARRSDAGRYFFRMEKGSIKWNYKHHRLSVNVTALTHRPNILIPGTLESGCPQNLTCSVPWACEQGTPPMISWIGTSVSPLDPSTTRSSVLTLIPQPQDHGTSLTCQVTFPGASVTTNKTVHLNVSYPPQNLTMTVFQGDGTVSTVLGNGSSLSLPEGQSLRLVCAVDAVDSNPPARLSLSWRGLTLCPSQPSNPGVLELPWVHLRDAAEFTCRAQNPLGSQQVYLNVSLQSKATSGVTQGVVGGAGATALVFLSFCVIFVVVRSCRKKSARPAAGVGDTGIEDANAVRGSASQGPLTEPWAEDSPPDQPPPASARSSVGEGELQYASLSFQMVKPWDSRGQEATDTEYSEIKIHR
The test system of a further assay is Trypanosoma cruzi. Briefly: Trypanosoma cruzi phosphomannomutase and mannose-1-phosphate guanylyltransferase assay. Type of assay: functional. As to conditions: 10 µM.
The target of assay [4] is T2, Arginase-2, mitochondrial (Homo sapiens) (UniProt P78540).
T2 sequence (whole entry): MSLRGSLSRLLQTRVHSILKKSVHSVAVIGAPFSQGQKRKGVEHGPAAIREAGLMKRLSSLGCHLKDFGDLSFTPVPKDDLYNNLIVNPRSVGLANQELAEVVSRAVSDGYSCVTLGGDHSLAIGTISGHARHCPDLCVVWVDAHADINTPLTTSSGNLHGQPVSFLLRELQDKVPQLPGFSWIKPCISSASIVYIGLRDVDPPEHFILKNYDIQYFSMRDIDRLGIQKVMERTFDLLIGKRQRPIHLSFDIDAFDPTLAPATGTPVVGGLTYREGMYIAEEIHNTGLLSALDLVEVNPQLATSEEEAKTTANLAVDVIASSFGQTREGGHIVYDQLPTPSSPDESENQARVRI
Briefly: in vitro enzyme assay to detect the production of urea directly proportional to the activity of Arginase II. Further: in the data most compounds retested in dose-response had high values. The format is functional. Particulars: 33.3 µM.

For assay [5], the target named is T3, Proteasome subunit beta (Trypanosoma cruzi) (UniProt O96673).
T3 sequence (whole entry): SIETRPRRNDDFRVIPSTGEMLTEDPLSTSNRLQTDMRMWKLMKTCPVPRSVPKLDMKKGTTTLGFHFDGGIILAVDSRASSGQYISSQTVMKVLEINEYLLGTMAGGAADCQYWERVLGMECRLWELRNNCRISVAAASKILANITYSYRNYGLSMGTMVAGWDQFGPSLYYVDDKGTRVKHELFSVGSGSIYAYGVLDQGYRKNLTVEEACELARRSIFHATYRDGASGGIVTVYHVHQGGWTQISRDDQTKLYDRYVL
Briefly: Trypanosoma cruzi proteasome chymotrypsin-like activity (TcProtChymo) assay. Further: in the data most compounds retested in dose-response had high values. The format is functional. Particulars: 9.37 µM.

For another assay, the species on record is Homo sapiens. Briefly: To identify inhibition of the IFN signalling (Jak-Stat) pathway via expression of an eGFP reporter gene under the control of an IFN-stimulated response element (ISRE) containing MxA promoter. Type of assay: functional. Particulars: 30 µM. In general terms: In a reporter assay the amount or activity of a reporter protein is the signal.

For assay [6], the target named is T4, Tyrosyl-tRNA synthetase, putative (Trypanosoma cruzi (strain CL Brener)) (UniProt Q4DSP6).
T4 sequence (whole entry): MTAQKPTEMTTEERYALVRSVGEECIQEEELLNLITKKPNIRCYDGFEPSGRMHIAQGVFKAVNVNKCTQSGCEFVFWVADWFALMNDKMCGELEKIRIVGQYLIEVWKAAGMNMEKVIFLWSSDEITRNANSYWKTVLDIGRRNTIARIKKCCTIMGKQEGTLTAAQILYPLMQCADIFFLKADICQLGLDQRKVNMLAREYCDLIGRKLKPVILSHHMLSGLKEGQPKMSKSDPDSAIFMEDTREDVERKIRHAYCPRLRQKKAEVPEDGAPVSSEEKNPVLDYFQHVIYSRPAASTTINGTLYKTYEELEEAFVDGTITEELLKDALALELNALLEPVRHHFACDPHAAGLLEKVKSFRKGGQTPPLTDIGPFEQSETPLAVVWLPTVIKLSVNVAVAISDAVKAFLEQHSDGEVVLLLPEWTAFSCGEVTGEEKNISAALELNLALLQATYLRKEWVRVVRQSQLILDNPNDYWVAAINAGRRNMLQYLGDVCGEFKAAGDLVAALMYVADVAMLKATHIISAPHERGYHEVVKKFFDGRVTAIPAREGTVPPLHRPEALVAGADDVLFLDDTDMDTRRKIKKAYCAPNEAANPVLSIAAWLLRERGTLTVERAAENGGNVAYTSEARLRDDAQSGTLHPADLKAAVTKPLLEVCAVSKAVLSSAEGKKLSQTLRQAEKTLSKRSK
Briefly: Trypanosoma cruzi tyrosyl tRNA synthetase (TcYRS) _High Tyrosine SOP. Further: in the data most compounds retested in dose-response had high values. Type of assay: functional. As to conditions: 30 µM.

Assay [7] concerns the target T4, Tyrosyl-tRNA synthetase, putative (Trypanosoma cruzi (strain CL Brener)). Briefly: Trypanosoma cruzi tyrosyl tRNA synthetase (TcYRS) SOP. Type of assay: functional. As to conditions: 30 µM.
Assay [8] deals with Chromo domain-containing protein 1 (Saccharomyces cerevisiae (strain ATCC 204508 / S288c) (Baker's yeast)) (UniProt P32657). As to the kind of experiment: ScCHD-1 Enzyme Inhibition Assay. Further: in the data most compounds retested in dose-response had high values. Particulars: 30 µM. Type of assay: functional.
Chromo domain-containing protein 1 (Saccharomyces cerevisiae (strain ATCC 204508 / S288c) (Baker's yeast)), sequence (P32657 whole entry, the tested form may be a part): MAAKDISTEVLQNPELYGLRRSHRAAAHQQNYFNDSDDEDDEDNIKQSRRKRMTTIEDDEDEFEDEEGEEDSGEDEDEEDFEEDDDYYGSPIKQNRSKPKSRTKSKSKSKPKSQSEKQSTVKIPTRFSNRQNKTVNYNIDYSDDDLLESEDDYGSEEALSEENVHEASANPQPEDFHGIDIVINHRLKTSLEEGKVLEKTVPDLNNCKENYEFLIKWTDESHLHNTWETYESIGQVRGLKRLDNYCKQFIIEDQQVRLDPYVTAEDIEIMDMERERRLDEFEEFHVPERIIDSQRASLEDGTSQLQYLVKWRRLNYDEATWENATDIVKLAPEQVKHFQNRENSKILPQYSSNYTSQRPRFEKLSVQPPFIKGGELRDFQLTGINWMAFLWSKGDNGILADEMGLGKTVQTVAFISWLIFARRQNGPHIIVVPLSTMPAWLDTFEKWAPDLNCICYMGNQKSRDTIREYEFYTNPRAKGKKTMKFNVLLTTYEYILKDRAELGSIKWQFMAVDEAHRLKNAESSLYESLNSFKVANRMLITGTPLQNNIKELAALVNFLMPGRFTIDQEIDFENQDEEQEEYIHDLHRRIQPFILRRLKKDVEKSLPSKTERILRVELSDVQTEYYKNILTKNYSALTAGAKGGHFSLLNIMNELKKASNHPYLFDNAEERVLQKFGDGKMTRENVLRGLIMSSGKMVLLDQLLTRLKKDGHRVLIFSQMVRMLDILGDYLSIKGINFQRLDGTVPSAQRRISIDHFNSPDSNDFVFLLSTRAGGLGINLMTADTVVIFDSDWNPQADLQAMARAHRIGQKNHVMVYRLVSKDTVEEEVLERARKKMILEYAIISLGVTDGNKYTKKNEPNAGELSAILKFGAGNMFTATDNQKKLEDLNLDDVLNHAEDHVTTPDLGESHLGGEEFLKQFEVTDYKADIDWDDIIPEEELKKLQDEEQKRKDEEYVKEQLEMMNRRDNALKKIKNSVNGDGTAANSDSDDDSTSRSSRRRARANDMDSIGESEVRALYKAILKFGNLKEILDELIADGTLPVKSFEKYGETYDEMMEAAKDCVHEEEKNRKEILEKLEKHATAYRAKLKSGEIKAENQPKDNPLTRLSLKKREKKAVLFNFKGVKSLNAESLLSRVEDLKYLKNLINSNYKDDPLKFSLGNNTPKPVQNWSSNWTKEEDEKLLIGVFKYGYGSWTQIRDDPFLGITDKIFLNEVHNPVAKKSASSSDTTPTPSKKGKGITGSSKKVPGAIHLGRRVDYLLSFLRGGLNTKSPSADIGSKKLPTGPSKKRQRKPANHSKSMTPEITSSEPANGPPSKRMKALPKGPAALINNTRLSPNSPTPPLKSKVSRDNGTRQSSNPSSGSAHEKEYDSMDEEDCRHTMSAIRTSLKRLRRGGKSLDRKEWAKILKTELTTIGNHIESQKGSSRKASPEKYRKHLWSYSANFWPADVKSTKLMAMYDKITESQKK

Each structure is given as a SMILES string. For some assays here: Results with a measured potency or affinity are listed apart.

Protein translocase subunit SecA (Escherichia coli (strain K12)), sequence (P10408 whole entry): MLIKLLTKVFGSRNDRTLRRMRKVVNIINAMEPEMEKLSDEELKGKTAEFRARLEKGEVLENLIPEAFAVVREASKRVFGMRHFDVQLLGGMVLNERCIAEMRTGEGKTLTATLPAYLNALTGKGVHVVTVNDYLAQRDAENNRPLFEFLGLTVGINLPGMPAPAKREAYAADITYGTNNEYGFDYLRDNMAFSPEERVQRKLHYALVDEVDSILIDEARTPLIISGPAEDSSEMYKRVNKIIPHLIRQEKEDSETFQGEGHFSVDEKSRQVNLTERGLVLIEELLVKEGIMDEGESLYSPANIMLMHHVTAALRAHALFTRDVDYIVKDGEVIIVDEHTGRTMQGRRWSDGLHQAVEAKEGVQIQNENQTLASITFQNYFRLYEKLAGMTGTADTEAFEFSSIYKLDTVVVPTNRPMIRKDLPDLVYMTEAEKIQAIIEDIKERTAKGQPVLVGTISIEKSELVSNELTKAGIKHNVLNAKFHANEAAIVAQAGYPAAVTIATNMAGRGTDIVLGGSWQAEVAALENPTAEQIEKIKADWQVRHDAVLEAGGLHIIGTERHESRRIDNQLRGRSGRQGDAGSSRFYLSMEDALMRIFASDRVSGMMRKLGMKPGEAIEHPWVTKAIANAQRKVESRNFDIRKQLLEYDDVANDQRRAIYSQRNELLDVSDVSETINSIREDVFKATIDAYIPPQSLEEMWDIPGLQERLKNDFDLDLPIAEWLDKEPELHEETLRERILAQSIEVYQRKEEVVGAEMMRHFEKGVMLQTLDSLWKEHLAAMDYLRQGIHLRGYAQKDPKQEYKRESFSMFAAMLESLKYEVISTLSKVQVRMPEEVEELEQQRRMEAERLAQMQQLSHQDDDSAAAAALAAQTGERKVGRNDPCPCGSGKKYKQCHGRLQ

As for `CCc1ncc(C(=O)N2CCOCC2c2c(C)n[nH]c2C)s1` (stereo not given), the Percent Effect in assay [1] is -0.434%; in [2], 10.3%; in assay [3], -1.82%; with Trypanosoma cruzi it was 7.23%; in assay [4] it was 0.41%; in assay [5], 1.11%. The Percent Effect in the assay filed under Homo sapiens was -6.48%; in assay [6], -0.478%; in assay [7], 8.43%; in assay [8] it was -1.09%.

Take `CNc1nc2c(s1)C(=O)CN(C(=O)NCc1ccccc1)C2`: the Percent Effect in assay [1] is -2.61%; in assay [2], 8%; in assay [3] it was -5.95%; with Trypanosoma cruzi, -8.84%; in assay [4], 5.32%; in [5] it was 9.41%. Moreover, the Percent Effect in the assay filed under Homo sapiens was 15.2%; in assay [6], 1.58%; in assay [7], 2.56%; in [8], -6.84%.

`CCCc1cc(CNC(=O)C2CCOc3ccccc3C2)on1` (stereo not given): the Percent Effect in assay [1] was -1.27%; in [2], 10.8%; in [3] it was 3.17%; with Trypanosoma cruzi, 2.62%; in assay [4], 15.7%; in assay [5], 10.8%. Besides, the Percent Effect was 29.7% in the assay listed under Homo sapiens, 5.85% in assay [6], 14.6% in assay [7] and -2.75% in [8].

Turning to `CC(NC(=O)CN(C)S(C)(=O)=O)c1nnc2n1CCCCC2` (stereo not given), the Percent Effect in assay [1] was 1.95%; in assay [2] it was 13%; in assay [3], 1.1%; with Trypanosoma cruzi it was -4.48%; in assay [4], -15%; in assay [5] it was 17.2%. The Percent Effect in the assay filed under Homo sapiens is 26.4%; in assay [6] it was -0.98%; in assay [7] it was 4.71%; in assay [8] it was -8.79%.

For `CCN(C)Cc1cnc(S(=O)(=O)CC)n1CCOC`, the Percent Effect is -9.54% in assay [1]; 0% in assay [2]; -2.25% in assay [3]; -3.4% in the assay with Trypanosoma cruzi; 2.45% in [4]; -0.856% in [5]. In addition, the Percent Effect is 0.566% in the assay filed under Homo sapiens, 1.6% in [6], 4.88% in assay [7] and 2.11% in assay [8].

As to `O=C(N1CCCC1)N1CCC2(CCCN(CCOc3ccccc3)C2)C1` (stereo not given), the Percent Effect is -5.49% in [1]; 16.9% in assay [2]; -3.35% in assay [3]; -2.63% in the assay on Trypanosoma cruzi; -1.37% in [4]; 12.3% in [5]. Further, the Percent Effect in the assay filed under Homo sapiens is 15.5%; in assay [6] it was 1.93%; in [7], 2.5%; in [8], -13.4%.

`CNc1cncc(C2CCCN2Cc2c[nH]cn2)n1` (stereo not given): the Percent Effect was -0.293% in assay [1]; 9.33% in assay [2]; -0.612% in assay [3]; -4.14% in the assay with Trypanosoma cruzi; 2.21% in assay [4]; 7.88% in assay [5]. For the same compound, the Percent Effect is 5.77% in the assay filed under Homo sapiens, 5.29% in assay [6], 15% in [7] and -25.9% in assay [8].

With `CNc1snc(C)c1C(=O)N1CCCC(n2ccnc2C(C)C)C1` (stereo not given), the Percent Effect in [1] is -0.908%; in assay [2] it was 0%; in assay [3], 1.03%; with Trypanosoma cruzi it was 2.21%; in [4], 0.444%; in assay [5], 5%. In addition, the Percent Effect is 14.7% in the assay filed under Homo sapiens, 1.58% in assay [6], 0% in [7] and -1.07% in [8].

On to `CCNC(=O)[C@@H]1C[C@@H](NC(=O)c2cccnc2O)CN1Cc1ccsc1`, for which the Percent Effect in assay [1] is -5.31%; in assay [2] it was 16.2%; in [3] it was 11.3%; in the assay on Trypanosoma cruzi it was 3.59%; in [4], 17.1%; in assay [5] it was 19.2%. For the same compound, the Percent Effect in the assay listed under Homo sapiens was 2.29%; in assay [6], 6.92%; in [7], 21.9%; in [8], -4.37%.

With `CC(C)(C)n1ncc2c1NC(=O)CC2c1ccc(OCC(N)=O)cc1` (stereo not given), the Percent Effect in assay [1] was -6.78%; in [2] it was 5.41%; in assay [3], -0.0971%; in the assay on Trypanosoma cruzi it was 0.097%; in [4], 1.75%; in assay [5], 11.8%. For the same compound, the Percent Effect in the assay listed under Homo sapiens was -6.02%; in assay [6] it was 9.04%; in assay [7], 14.6%; in [8] it was -0.195%.

Take `COc1cc(CNCc2ccc(NC(=O)NC(C)C)cc2)cc(OC)c1`: the Percent Effect is -1.27% in assay [1]; 15.6% in assay [2]; 5.02% in assay [3]; 6.9% in the assay on Trypanosoma cruzi; 10.4% in assay [4]; 16.1% in assay [5]. In addition, the Percent Effect is 33.6% in the assay filed under Homo sapiens, 8.82% in assay [6], 30.6% in assay [7] and -10.7% in [8].
